Experimental data from PubChem BioAssay (EPA / NIEHS).
Activity calls are given as the source filed them. Rule for the calls: active = hit-call score of the fitted dose curve at least 0.9, where 1 is the maximum; inactive = score below 0.9.

How the values were obtained:
[1] = ATG_CRE_CIS: Attagene CIS-FACTORIAL HepG2 Assay for human cAMP Responsive Element (CRE) binding protein 3 (AID 2282926); settings: HepG2 CRE cis-reporter, Attagene multiplexed mRNA; actives raise or lower the signal
Procedure, shortened: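 HepG2 cells transiently transfected with cis-element-driven multiple reporter transcription units; CRE reporter mRNA measured 24 h after dosing by RT-PCR, 6-FAM labelling, HpaI digestion and capillary electrophoresis. Bidirectional fit versus DMSO baseline.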

[2] = target: CCAAT/enhancer-binding protein beta (Homo sapiens) (UniProt P17676); experiment: ATG_C_EBP_CIS: Attagene CIS-FACTORIAL HepG2 Assay for human CCAAT/Enhancer Binding Protein (C/EBP) beta (AID 2282927); settings: HepG2 Attagene cis-factorial transcription factor reporter; actives raise or lower the signal
Chain of CCAAT/enhancer-binding protein beta (Homo sapiens) (P17676 whole entry, looked up): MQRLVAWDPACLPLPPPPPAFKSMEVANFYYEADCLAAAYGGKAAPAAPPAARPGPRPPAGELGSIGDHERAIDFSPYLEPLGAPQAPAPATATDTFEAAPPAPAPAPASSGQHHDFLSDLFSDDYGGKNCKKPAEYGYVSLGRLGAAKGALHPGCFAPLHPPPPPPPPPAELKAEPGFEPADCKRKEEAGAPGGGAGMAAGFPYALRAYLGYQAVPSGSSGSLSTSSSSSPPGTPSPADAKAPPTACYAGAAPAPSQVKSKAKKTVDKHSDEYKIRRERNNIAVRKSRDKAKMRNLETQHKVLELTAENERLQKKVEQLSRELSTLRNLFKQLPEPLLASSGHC
Procedure, shortened: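 Following a 24 h incubation with test chemical, transfected HepG2 cells yielded RNA whose reporter transcripts were quantified by RT-PCR and fluorescent capillary electrophoresis, with DMSO serving as baseline for bidirectional fitting.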

[3] = ATG_CMV_CIS: Attagene CIS-FACTORIAL HepG2 Assay for human CMV (Internal Marker) (AID 2282928); settings: HepG2 CMV promoter reporter, transcription factor profiling; actives raise or lower the signal;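 note: endpoint acts as a background internal control marker rather than a target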
Procedure, shortened: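 CMV internal-marker background readout in transiently transfected HepG2 cells bearing cis-regulated reporter units. Reporter mRNA is measured 24 h after dosing by RT-PCR and capillary electrophoresis, with bidirectional fitting against DMSO.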

[4] = ATG_DR4_LXR_CIS: Attagene CIS-FACTORIAL HepG2 Assay for human Liver X Receptor (LXR), DR4 submotif (AID 2282929); settings: HepG2 Attagene DR4 cis-reporter, mRNA transcription; actives raise or lower the signal
Procedure, shortened: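 Total RNA from 24 h-treated, MRTU-transfected HepG2 cells underwent reverse transcription, PCR, fluorescent primer extension and restriction digestion before capillary electrophoresis. Both increases and decreases in reporter signal were fitted against DMSO.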

[5] = target: Aryl hydrocarbon receptor (Homo sapiens) (UniProt P35869); experiment: ATG_Ahr_CIS: Attagene CIS-FACTORIAL HepG2 Assay for human Aryl Hydrocarbon Receptor (Ahr) (AID 2282930); settings: HepG2 AhR cis-factorial reporter transcription; actives raise or lower the signal
Chain of Aryl hydrocarbon receptor (Homo sapiens) (P35869 whole entry, looked up): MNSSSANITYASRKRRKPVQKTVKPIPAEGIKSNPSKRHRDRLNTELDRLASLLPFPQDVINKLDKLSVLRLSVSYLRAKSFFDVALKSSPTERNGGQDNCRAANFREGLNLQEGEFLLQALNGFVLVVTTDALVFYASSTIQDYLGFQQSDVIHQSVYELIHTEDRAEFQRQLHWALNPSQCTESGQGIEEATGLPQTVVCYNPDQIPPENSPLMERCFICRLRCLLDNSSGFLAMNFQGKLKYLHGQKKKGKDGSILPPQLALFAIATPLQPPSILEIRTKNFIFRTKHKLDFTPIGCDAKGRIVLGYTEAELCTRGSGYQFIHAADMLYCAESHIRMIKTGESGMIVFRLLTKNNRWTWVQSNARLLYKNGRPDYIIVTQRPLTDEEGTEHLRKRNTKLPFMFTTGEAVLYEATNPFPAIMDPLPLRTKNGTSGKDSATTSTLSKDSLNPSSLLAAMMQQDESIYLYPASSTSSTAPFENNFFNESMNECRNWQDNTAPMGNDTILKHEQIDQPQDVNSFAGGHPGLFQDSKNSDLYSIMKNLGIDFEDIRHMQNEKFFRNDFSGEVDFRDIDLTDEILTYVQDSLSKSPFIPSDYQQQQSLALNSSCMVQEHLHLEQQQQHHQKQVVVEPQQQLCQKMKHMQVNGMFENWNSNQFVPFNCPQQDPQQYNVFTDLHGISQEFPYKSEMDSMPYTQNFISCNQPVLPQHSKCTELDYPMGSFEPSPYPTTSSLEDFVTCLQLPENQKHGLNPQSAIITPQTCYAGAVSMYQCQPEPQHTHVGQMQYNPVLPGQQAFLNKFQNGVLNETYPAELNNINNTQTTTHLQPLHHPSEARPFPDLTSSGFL
Procedure, shortened: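 Values derive from bidirectional fitting against DMSO negative control. Underlying signal: cis-element reporter mRNA in transiently transfected HepG2, harvested 24 h post-dose and measured by RT-PCR plus capillary electrophoresis.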

[6] = ATG_AP_2_CIS: Attagene CIS-FACTORIAL HepG2 Assay for human Activator Protein 2 (AP-2) (AID 2282932); settings: HepG2 AP-2 cis-reporter, Attagene transcription factor profiling; actives raise or lower the signal
Procedure, shortened: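 HepG2 cells were transiently transfected with multiple cis-promoter reporter transcription units and dosed for 24 h. Reporter mRNA was measured by RT-PCR with capillary electrophoresis fluorescence; bidirectional fits relative to DMSO baseline.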

[7] = ATG_BRE_CIS: Attagene CIS-FACTORIAL HepG2 Assay for human Bone Morphogenetic Protein (BMP) Response Element (BRE) (AID 2282933); settings: HepG2 BMP response element reporter, Attagene transcription factor profiling; actives raise or lower the signal
Procedure, shortened: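 After a 24 h chemical treatment, transiently transfected HepG2 cells were lysed for RNA; reporter transcripts were quantified by fluorescent RT-PCR and capillary electrophoresis, normalised to DMSO.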

[8] = target: Transcription factor E2F1 (Homo sapiens) (UniProt Q01094); experiment: ATG_E2F_CIS: Attagene CIS-FACTORIAL HepG2 Assay for human E2F Transcription Factor 1 (AID 2282935); settings: HepG2 Attagene cis-reporter, E2F reporter RNA transcripts; actives raise or lower the signal
Chain of Transcription factor E2F1 (Homo sapiens) (Q01094 whole entry, looked up): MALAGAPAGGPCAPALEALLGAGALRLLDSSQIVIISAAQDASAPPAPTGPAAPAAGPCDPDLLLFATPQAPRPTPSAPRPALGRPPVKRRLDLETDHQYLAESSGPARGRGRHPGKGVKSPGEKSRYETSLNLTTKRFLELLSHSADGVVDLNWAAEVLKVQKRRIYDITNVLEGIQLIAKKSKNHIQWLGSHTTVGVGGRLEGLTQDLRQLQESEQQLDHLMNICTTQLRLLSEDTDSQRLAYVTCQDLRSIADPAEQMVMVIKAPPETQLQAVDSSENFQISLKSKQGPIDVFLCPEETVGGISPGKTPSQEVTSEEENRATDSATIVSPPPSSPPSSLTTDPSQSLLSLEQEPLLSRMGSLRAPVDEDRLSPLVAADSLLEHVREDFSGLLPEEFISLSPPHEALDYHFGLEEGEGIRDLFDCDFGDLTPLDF
Procedure, shortened: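 HepG2 cells transiently transfected with multiplexed cis-element reporter units, dosed for 24 h. Reporter mRNA measured by RT-PCR, 6-FAM primer-extension labeling, HpaI digestion and capillary electrophoresis; bidirectional fit versus DMSO baseline.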

[9] = ATG_E_Box_CIS: Attagene CIS-FACTORIAL HepG2 Assay for human Enhancer Box (E-box) (AID 2282936); settings: HepG2 E-box cis-reporter transcription, actives raise or lower the signal
Procedure, shortened: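 HepG2 cells transiently transfected with multiplexed cis-element reporter units sensing endogenous transcription factor activity; 24 h compound exposure. Reporter mRNA measured by RT-PCR, 6-FAM primer extension, HpaI digestion and capillary electrophoresis; bidirectional fit versus DMSO.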

[10] = ATG_EGR_CIS: Attagene CIS-FACTORIAL HepG2 Assay for human Early Growth Response 1 (EGR1) (AID 2282938); settings: HepG2 Attagene CIS-FACTORIAL EGR reporter mRNA; actives raise or lower the signal
Procedure, shortened: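 After a 24 h treatment of transiently transfected HepG2 cells, total RNA was reverse-transcribed and reporter sequences PCR-amplified, labelled and run on capillary electrophoresis. Reporters sit under cis-regulatory promoters sensing endogenous factors.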

[11] = ATG_M_19_CIS: Attagene CIS-FACTORIAL HepG2 Assay for M19 Transcription Factor (Internal Marker) (AID 2282939); settings: HepG2 Attagene CIS-FACTORIAL M19 internal marker reporter; actives raise or lower the signal
Procedure, shortened: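 In this multiplexed cell assay, transiently transfected HepG2 reporter units report endogenous transcription-factor activity; after 24 hours of treatment, labelled reporter cDNA fragments are quantified by capillary electrophoresis and fitted bidirectionally against DMSO.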

[12] = ATG_ERE_CIS: Attagene CIS-FACTORIAL HepG2 Assay for Estrogen Response Element (ERE) (AID 2282940); settings: HepG2 ERE cis-reporter, Attagene RNA transcript; actives raise or lower the signal
Procedure, shortened: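 Measuring endogenous transcription factor output, the assay doses transfected HepG2 cells for 24 hours and quantifies reporter transcripts by fluorescent RT-PCR and capillary electrophoresis, with DMSO as baseline.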

[13] = ATG_Ets_CIS: Attagene CIS-FACTORIAL HepG2 Assay for human Erythroblast Transformation Specific (ETS) (AID 2282941); settings: HepG2 ETS cis-reporter transcription, actives raise or lower the signal
Procedure, shortened: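 HepG2 cells transfected with multiple cis-regulated reporter units measuring endogenous ETS-driven transcription, 24 h after dosing. Reporter mRNA quantified by RT-PCR with capillary electrophoresis; bidirectional fit relative to DMSO.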

[14] = target: Hepatocyte nuclear factor 3-beta (Homo sapiens) (UniProt Q9Y261); experiment: ATG_FoxA2_CIS: Attagene CIS-FACTORIAL HepG2 Assay for human Forkhead box A2 (FOXA2) (AID 2282942); settings: HepG2 cis-reporter transcription factor activity, 24 h; actives raise or lower the signal
Chain of Hepatocyte nuclear factor 3-beta (Homo sapiens) (Q9Y261 whole entry, looked up): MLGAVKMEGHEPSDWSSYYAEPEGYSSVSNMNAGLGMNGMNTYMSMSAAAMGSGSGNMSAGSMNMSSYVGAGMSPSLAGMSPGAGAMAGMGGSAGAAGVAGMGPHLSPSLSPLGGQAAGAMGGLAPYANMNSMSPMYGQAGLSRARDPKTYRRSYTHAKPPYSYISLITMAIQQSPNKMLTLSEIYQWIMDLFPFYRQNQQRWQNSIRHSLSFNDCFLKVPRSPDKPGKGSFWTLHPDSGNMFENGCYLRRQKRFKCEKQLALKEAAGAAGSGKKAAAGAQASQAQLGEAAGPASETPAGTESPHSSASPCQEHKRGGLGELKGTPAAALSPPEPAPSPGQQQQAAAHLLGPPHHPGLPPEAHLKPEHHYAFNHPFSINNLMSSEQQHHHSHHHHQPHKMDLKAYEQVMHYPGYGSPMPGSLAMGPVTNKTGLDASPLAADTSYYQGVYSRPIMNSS
Procedure, shortened: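 24 h dosing of HepG2 bearing cis-reporter constructs; mRNA readout by RT-PCR/CE fluorescence; bidirectional fit, DMSO baseline.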

[15] = ATG_FoxO_CIS: Attagene CIS-FACTORIAL HepG2 Assay for human Forkhead box O (FoxO) (AID 2282943); settings: HepG2 Attagene cis-reporter, FoxO element, mRNA; actives raise or lower the signal
Procedure, shortened: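 Values reflect reporter mRNA induction or loss in HepG2 cells 24 h post-dosing, fitted bidirectionally with DMSO as negative control and baseline. Detection used RT-PCR and fluorescence capillary electrophoresis.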

[16] = ATG_GATA_CIS: Attagene CIS-FACTORIAL HepG2 Assay for human GATA Binding Protein (AID 2282944); settings: HepG2 GATA cis-element reporter, Attagene multiplex mRNA; actives raise or lower the signal
Procedure, shortened: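 Measures endogenous transcription factor-driven reporter mRNA in HepG2 cells transiently carrying cis-regulated constructs. 24 h dosing; RNA via oligo(dT) reverse transcription, PCR, HpaI digestion, capillary electrophoresis; fitted relative to DMSO.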

[17] = target: Retinoic acid receptor alpha (Homo sapiens) (UniProt P10276); experiment: ATG_DR5_RAR_CIS: Attagene CIS-FACTORIAL HepG2 Assay for human Retinoic Acid Receptor Alpha (RARE), DR5 submotif (AID 2282934); settings: HepG2 Attagene cis-factorial RARE DR5 reporter, mRNA; actives raise or lower the signal
Chain of Retinoic acid receptor alpha (Homo sapiens) (P10276 whole entry, looked up): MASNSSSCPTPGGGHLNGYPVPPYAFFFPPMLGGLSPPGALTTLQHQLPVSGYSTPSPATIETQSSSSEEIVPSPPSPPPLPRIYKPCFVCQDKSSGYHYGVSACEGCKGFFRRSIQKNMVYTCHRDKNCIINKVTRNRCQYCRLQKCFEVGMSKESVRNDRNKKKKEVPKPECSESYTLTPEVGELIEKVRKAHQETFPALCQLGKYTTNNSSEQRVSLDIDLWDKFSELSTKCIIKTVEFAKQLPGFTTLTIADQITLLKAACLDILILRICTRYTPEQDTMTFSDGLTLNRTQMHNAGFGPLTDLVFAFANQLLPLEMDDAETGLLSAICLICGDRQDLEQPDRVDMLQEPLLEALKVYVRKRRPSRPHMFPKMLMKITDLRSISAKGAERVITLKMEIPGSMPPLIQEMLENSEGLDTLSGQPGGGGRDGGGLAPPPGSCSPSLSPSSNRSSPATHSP
Procedure, shortened: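 Endpoint fitted in both directions relative to DMSO as negative control. It reflects DR5 cis-element reporter mRNA induction in transiently transfected HepG2 cells, measured 24 h after dosing through RT-PCR and fluorescent capillary electrophoresis.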

[18] = ATG_M_61_CIS: Attagene CIS-FACTORIAL HepG2 Assay for M61 Transcription Factor (Internal Marker) (AID 2282937); settings: HepG2 Attagene CIS-FACTORIAL M61 internal marker reporter; actives raise or lower the signal
Procedure, shortened: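 Transfect HepG2 with MRTUs; dose 24 h; isolate RNA; reverse-transcribe with DNase I treatment; PCR-amplify, FAM-label and cut with HpaI for 2 h at 37 C; resolve by CE. Bidirectional fitting against DMSO.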

[19] = ATG_AP_1_CIS: Attagene CIS-FACTORIAL HepG2 Assay for human Activator Protein 1 (AP-1) (AID 2282931); settings: HepG2 Attagene cis-factorial AP-1 reporter mRNA; actives raise or lower the signal
Procedure, shortened: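 HepG2, transient cis-reporter transfection; 24 h; readout RT-PCR/CE fluorescence; DMSO baseline, gain and loss fitted.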

Measured: AC50

COc1ccccc1O
not listed: [17] | [18] | [19]
inactive: all other assays above

COc1ccc(C(C)=O)cc1
not listed: [7] | [19]
inactive: all other assays above

O=C1CCC(=O)N1
not listed: [9] | [17] | [18] | [19]
inactive: all other assays above

NC(=O)c1cnccn1
not listed: [6] | [17] | [19]
inactive: all other assays above

CCCCCCCCCCOC(=O)c1ccccc1C(=O)OCCCCCCCC
not listed: [6] | [9] | [17] | [18]
inactive: all other assays above

CCOCC(C)O (configuration not stated)
not listed: [6] | [9] | [17]
inactive: all other assays above

C=CC(=O)OCC(CO)(COC(=O)C=C)COC(=O)C=C
inactive: [2] | [5] | [18] | [11] | [13] | [16]
active: [1] 163 µM | [3] 5.31 µM | [4] 18 µM | [6] 27.8 µM | [8] 27 µM | [9] 22.2 µM | [10] 5.52 µM | [14] 123 µM | [15] 13.4 µM

O=S(=O)(O)CCCN1CCOCC1
not listed: [18] | [19]
inactive: all other assays above

CCCCCC(=O)O[C@]1(C(C)=O)CC[C@H]2[C@@H]3CCC4=CC(=O)CC[C@]4(C)[C@H]3CC[C@@]21C
active: [1] 6.58 µM | [2] 8.6 µM | [7] 7.66 µM
not listed: [17] | [19]
inactive: all other assays above

C[N+](C)(C)CCO
not listed: [6] | [17] | [19]
inactive: all other assays above

COc1ccc2[nH]cc(CCNC(C)=O)c2c1
not listed: [9] | [13] | [17] | [19]
inactive: all other assays above

CC(C)(C)c1ccc(S)cc1
not listed: [6] | [17] | [19]
inactive: all other assays above

CC(O)COCC(C)O (configuration not stated)
not listed: [7] | [16] | [17] | [19]
inactive: all other assays above

CC1(C)[C@H](C=C(Cl)Cl)[C@H]1C(=O)OCc1cccc(Oc2ccccc2)c1
not listed: [13] | [17] | [19]
inactive: all other assays above

COC(=O)c1ccc(C(=O)OC)cc1
not listed: [19]
inactive: all other assays above

CCC(C)COC(=O)CC(C)C (configuration not stated)
not listed: [16] | [19]
inactive: all other assays above

CCC(C)(CCCC(C)C)OC(C)=O (configuration not stated)
active: [5] 71.4 µM
not listed: [6] | [12] | [17] | [19]
inactive: all other assays above
